{
  "source": "paper PMC8384837",
  "about": "“Expanding the binding specificity for RNA recognition by a PUF domain”",
  "experiment_in_all_cases": "yeast three-hybrid, YBZ-1, SC-Leu-His + 0.5 mM 3-AT, 4 days",
  "settings_in_all_cases": "tags: N-Gal4 AD-HA kept; label: inside an RPR1-promoter hybrid RNA with tandem MS2 sites; ssRNA",
  "key": {"[1]": {"molecular_target": "PUM1 PUF domain R3-RCW (Homo sapiens, UniProt Q14671 828-1176, C935R;R936C;Q939W)", "method_in_brief": "(§1)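 Pumilio-1 PUF domain libraries, randomized (NNK) at the three base-contacting residues of each repeat, were co-expressed with matching RNA elements from a centromeric plasmid in strain YBZ-1 (LexA–MS2 coat fusion, HIS3 reporter). Transformants were plated on SC-Leu (input) and SC-Leu-His + 0.5 mM 3-AT (selection) for four days, and repeat regions were PCR-amplified and Illumina-sequenced. The interaction score is the log2 change in variant frequency from input to selection, with pseudocount 1 where absent.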"}, "[2]": {"molecular_target": "PUM1 PUF domain R3-IYD (Homo sapiens, UniProt Q14671 828-1176, C935I;R936Y;Q939D)", "method_in_brief": "as §1"}, "[3]": {"molecular_target": "PUM1 PUF domain R1-YVK (Homo sapiens, UniProt Q14671 828-1176, S863Y;R864V;Q867K)", "method_in_brief": "as §1"}, "[4]": {"molecular_target": "PUM1 PUF domain R5-HRR (Homo sapiens, UniProt Q14671 828-1176, C1007H;Q1011R)", "method_in_brief": "as §1"}, "[5]": {"molecular_target": "T1, PUM1 PUF domain R6-TFA (Homo sapiens, UniProt Q14671 828-1176, N1043T;Y1044F;Q1047A)", "T1 sequence": "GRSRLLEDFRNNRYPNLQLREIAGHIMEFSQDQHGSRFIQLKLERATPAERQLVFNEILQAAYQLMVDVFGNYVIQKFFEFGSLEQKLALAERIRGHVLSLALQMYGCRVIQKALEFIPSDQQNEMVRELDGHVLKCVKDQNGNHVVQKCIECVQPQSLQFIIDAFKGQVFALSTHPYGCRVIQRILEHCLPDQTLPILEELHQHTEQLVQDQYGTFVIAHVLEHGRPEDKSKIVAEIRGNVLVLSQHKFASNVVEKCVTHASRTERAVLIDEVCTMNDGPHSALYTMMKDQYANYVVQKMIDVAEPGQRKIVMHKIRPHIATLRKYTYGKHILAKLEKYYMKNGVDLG", "method_in_brief": "as §1"}, "[6]": {"molecular_target": "PUM1 PUF domain R4-RHL (Homo sapiens, UniProt Q14671 828-1176, N971R;Q975L)", "method_in_brief": "as §1"}, "[7]": {"molecular_target": "PUM1 PUF domain R7-RGG (Homo sapiens, UniProt Q14671 828-1176, S1079R;N1080G;E1083G)", "method_in_brief": "as §1"}, "[8]": {"molecular_target": "PUM1 PUF domain R8-KHC (Homo sapiens, UniProt Q14671 828-1176, N1122K;Y1123H;Q1126C)", "method_in_brief": "as §1"}, "[9]": {"molecular_target": "PUM1 PUF domain R1-RRN (Homo sapiens, UniProt Q14671 828-1176, S863R;Q867N)", "method_in_brief": "as §1"}, "[10]": {"molecular_target": "PUM1 PUF domain R5-KRV (Homo sapiens, UniProt Q14671 828-1176, C1007K;Q1011V)", "method_in_brief": "as §1"}},
  "data": [
    {"sequence": "GGCUAGAACUAGUGGAUCCCCCGGCGCCCGGCGGCUCGAGCCCGGGUAAGUGUAAUUAGUCUGCAUGCCGCCGGGCGCCAUGCCUGCAGGUCGACUCUAGAAAACAUG", "values": [
      {"measurement": "binding signal", "setting": "[1]", "result": "3.79 log2 enrichment (interaction score)"},
      {"measurement": "binding signal", "setting": "[2]", "result": "2.12 log2 enrichment (interaction score)"}
    ]},
    {"sequence": "GGCUAGAACUAGUGGAUCCCCCGGCGCCCGGCGGCUCGAGCCCGGGUAAGUGUAAAUUGUCUGCAUGCCGCCGGGCGCCAUGCCUGCAGGUCGACUCUAGAAAACAUG", "values": [
      {"measurement": "binding signal", "setting": "[3]", "result": "2.55 log2 enrichment (interaction score)"}
    ]},
    {"sequence": "GGCUAGAACUAGUGGAUCCCCCGGCGCCCGGCGGCUCGAGCCCGGGUAAGUGUUAAUAGUCUGCAUGCCGCCGGGCGCCAUGCCUGCAGGUCGACUCUAGAAAACAUG", "values": [
      {"measurement": "binding signal", "setting": "[4]", "result": "4.62 log2 enrichment (interaction score)"}
    ]},
    {"sequence": "GGCUAGAACUAGUGGAUCCCCCGGCGCCCGGCGGCUCGAGCCCGGGUAAGUGUAAAUAGUCUGCAUGCCGCCGGGCGCCAUGCCUGCAGGUCGACUCUAGAAAACAUG", "values": [
      {"measurement": "binding signal", "setting": "[4]", "result": "1.38 log2 enrichment (interaction score)"},
      {"measurement": "binding signal", "setting": "[5]", "result": "3.93 log2 enrichment (interaction score)"},
      {"measurement": "binding signal", "setting": "[6]", "result": "3.62 log2 enrichment (interaction score)"},
      {"measurement": "binding signal", "setting": "[2]", "result": "3.08 log2 enrichment (interaction score)"}
    ]},
    {"sequence": "GGCUAGAACUAGUGGAUCCCCCGGCGCCCGGCGGCUCGAGCCCGGGUAAGUUUAAAUAGUCUGCAUGCCGCCGGGCGCCAUGCCUGCAGGUCGACUCUAGAAAACAUG", "values": [
      {"measurement": "binding signal", "setting": "[7]", "result": "3.65 log2 enrichment (interaction score)"}
    ]},
    {"sequence": "GGCUAGAACUAGUGGAUCCCCCGGCGCCCGGCGGCUCGAGCCCGGGUAAGCGUAAAUAGUCUGCAUGCCGCCGGGCGCCAUGCCUGCAGGUCGACUCUAGAAAACAUG", "values": [
      {"measurement": "binding signal", "setting": "[8]", "result": "5.19 log2 enrichment (interaction score)"}
    ]},
    {"sequence": "GGCUAGAACUAGUGGAUCCCCCGGCGCCCGGCGGCUCGAGCCCGGGUAAGUGUAAAUGGUCUGCAUGCCGCCGGGCGCCAUGCCUGCAGGUCGACUCUAGAAAACAUG", "values": [
      {"measurement": "binding signal", "setting": "[9]", "result": "2.89 log2 enrichment (interaction score)"}
    ]},
    {"sequence": "GGCUAGAACUAGUGGAUCCCCCGGCGCCCGGCGGCUCGAGCCCGGGUAAGUGUCAAUAGUCUGCAUGCCGCCGGGCGCCAUGCCUGCAGGUCGACUCUAGAAAACAUG", "values": [
      {"measurement": "binding signal", "setting": "[4]", "result": "2.4 log2 enrichment (interaction score)"},
      {"measurement": "binding signal", "setting": "[10]", "result": "4.1 log2 enrichment (interaction score)"}
    ]},
    {"sequence": "GGCUAGAACUAGUGGAUCCCCCGGCGCCCGGCGGCUCGAGCCCGGGUAAGUGUAAGUAGUCUGCAUGCCGCCGGGCGCCAUGCCUGCAGGUCGACUCUAGAAAACAUG", "values": [
      {"measurement": "binding signal", "setting": "[1]", "result": "3 log2 enrichment (interaction score)"}
    ]},
    {"sequence": "GGCUAGAACUAGUGGAUCCCCCGGCGCCCGGCGGCUCGAGCCCGGGUAAGUCUAAAUAGUCUGCAUGCCGCCGGGCGCCAUGCCUGCAGGUCGACUCUAGAAAACAUG", "values": [
      {"measurement": "binding signal", "setting": "[7]", "result": "1.37 log2 enrichment (interaction score)"}
    ]},
    {"sequence": "GGCUAGAACUAGUGGAUCCCCCGGCGCCCGGCGGCUCGAGCCCGGGUAAGUGUAAAUCGUCUGCAUGCCGCCGGGCGCCAUGCCUGCAGGUCGACUCUAGAAAACAUG", "values": [
      {"measurement": "binding signal", "setting": "[9]", "result": "5.26 log2 enrichment (interaction score)"},
      {"measurement": "binding signal", "setting": "[3]", "result": "1.62 log2 enrichment (interaction score)"}
    ]}
  ]
}
